JMJD2A Tudor: JMJD2A Tudor domain (human) inhibition. O75164. AlphaScreen JMJD2A-Tudor / H3K4me3 peptide binding. Potency, µM (top dose mostly 114 µM), inactives show at the highest dose activity change, negative = inhibition, usual class: inhibitors. 390,000 compounds, 4.4% hits; note: potency is the fitted concentration of half-maximal effect; % is set by controls: 0 for no effect and ±100 for the full control effect; nearly all actives have a fitted effect of over 50% in size
L3MBTL1 inh: blocks human L3MBTL1 | Q9Y468 | AlphaScreen L3MBTL1–H3K9me1 peptide binding | 230,000 compounds, 0.66% hits | Potency, µM (highest dose often 57.1 µM), for the others: at the top dose activity, negative = inhibition, usual class: inhibitors; note: potency is the fitted concentration of half-maximal effect; % is set by controls: 0 for no effect and ±100 for the full control effect; nearly all actives have a fitted effect of over 60% in size
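AlphaScreen proximity signal between nickel-chelate acceptor and streptavidin donor beads (final 10 ug/mL) reports binding of 50 nM L3MBTL1 to 75 nM biotin-H3 K9me1 peptide; complex incubated with compounds 30 min at room temperature; cefsulodin titration as control.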
HP1b chromo inh: blocks HP1-beta chromodomain binding to methylated histone tails; Potency, µM (highest dose often 114 µM), for the others: at the highest dose activity change, negative = inhibition, hits mostly inhibitors; P83916; 390,000 compounds, 0.56% hits; AlphaScreen HP1-beta / biotin-H3K9me3 peptide binding; note: potency is the fitted concentration of half-maximal effect; nearly all actives have a fitted effect of over 70% in size
Target sequence (P83916 whole entry, looked up): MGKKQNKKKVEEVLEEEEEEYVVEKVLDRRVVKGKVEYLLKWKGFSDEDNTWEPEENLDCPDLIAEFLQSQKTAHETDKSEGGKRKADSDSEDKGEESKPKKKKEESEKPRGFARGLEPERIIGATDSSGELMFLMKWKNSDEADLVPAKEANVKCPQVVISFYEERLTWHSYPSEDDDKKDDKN
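AlphaScreen: HP1-beta (50 nM) preformed 30 min with biotin-H3(1-18)K9me3 peptide (50 nM) in PBS pH 7.4, 0.01% Tween-20. Compound added for 30 min at RT, then streptavidin donor/nickel chelate acceptor beads (10 ug/mL) for 30 min.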
G9a inh-1: inhibitors of human histone lysine methyltransferase G9a; AID 504332; G9a H3K9 monomethylation, AlphaScreen, 2 h; Potency, µM (top dose mostly 102 µM), without a hit: at the top dose activity, negative = inhibition, most hits filed as inhibitors; 350,000 compounds, 8.8% hits; note: potency is the fitted concentration of half-maximal effect; % is set by controls: 0 for no effect and ±100 for the full control effect; nearly all actives have a fitted effect of over 75% in size
Target sequence (Q96KQ7 913-1193 limits assumed): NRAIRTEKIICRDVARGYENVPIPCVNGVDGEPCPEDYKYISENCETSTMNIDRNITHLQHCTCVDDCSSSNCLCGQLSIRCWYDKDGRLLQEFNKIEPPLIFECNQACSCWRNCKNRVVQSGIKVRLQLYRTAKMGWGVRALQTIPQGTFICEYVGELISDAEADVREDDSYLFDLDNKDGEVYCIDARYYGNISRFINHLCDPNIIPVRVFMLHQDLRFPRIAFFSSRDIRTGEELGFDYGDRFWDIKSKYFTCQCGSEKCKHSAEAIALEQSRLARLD
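Enzyme 20 nM + cpd, 15 min RT; add b-H3K9 pep 500 nM / SAM 20 uM; 2 h RT; anti-H3K9me1 Ab 0.5 ug/mL + SA donor / anti-rabbit acceptor beads 20 ug/mL each, 10 min; AlphaScreen read.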
Sfp PPTase inh: inhibitors of Bacillus subtilis Sfp phosphopantetheinyl transferase | Q9F4F7 | Biochemical Sfp PPTase activity, qHTS | Potency, µM, inactives show largest response in the series, negative = inhibition, hits mostly inhibitors | 310,000 compounds, 3.5% hits | AID 1490;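 note: the enzyme is Sfp with the accession as filed and its product quenches rhodamine fluorescence; potency is the fitted concentration of half-maximal effect; 0% = enzyme reaction without inhibitor and -100% = no enzyme wells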
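Buffer: 50 mM Hepes-Na pH 7.6, 10 mM MgCl2, 0.01% Nonidet P-40, 0.01% BSA. Enzyme 15 nM, pre-exposed to compound 15 min; substrates then added and fluorescence change tracked over 30 min.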
BAZ2B block: inhibitors of human BAZ2B bromodomain | Q9UIF8 | AlphaScreen BAZ2B-H3K14Ac peptide displacement | Potency, µM (doses to about 114 µM), for inactives: top-dose activity change, negative = inhibition, hits mostly inhibitors | 360,000 compounds, 4.4% hits; note: potency is the fitted concentration of half-maximal effect; % is set by controls: 0 for no effect and ±100 for the full control effect; nearly all actives have a fitted effect of over 60% in size
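AlphaScreen displacement: compounds (up to 110uM) incubated 30 min at room temperature with a preformed 50 nM BAZ2B/50 nM biotinylated H3K14Ac peptide complex in PBS pH 7.4 with Tween-20. Donor and acceptor beads at 10 ug/mL final added, 20 min light-protected before reading.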
JMJD2E inh: confirmation of inhibitors of human JMJD2E demethylase; shares compounds with JMJD2A Tudor; Recombinant JMJD2E, FDH-coupled NADH fluorescence (FDH is formaldehyde dehydrogenase); Potency, µM (series often up to 56.8 µM), inactives show at the highest dose activity change, negative = inhibition, actives largely listed as inhibitors; 140 compounds, 93% hits
FDH inh: blocks Pseudomonas putida formaldehyde dehydrogenase, flagging JMJD2E artifacts; Potency, µM (highest dose often 56.7 µM), inactives show at the highest dose activity, negative = inhibition, actives largely listed as inhibitors; 140 compounds, 10% hits; shares compounds with JMJD2A Tudor; FDH enzyme assay, NADH fluorescence kinetic
G9a inh-2: confirmation of human histone methyltransferase G9a inhibitors; shares compounds with JMJD2A Tudor; Potency, µM, actives largely listed as inhibitors; G9a H3K9 monomethylation, AlphaScreen, 2 h; 370 compounds, 89% hits; note: potency is the fitted concentration of half-maximal effect; nearly all actives have a fitted effect of over 65% in size
RGS4 inh: confirmation of human RGS4 inhibitors. shares compounds with JMJD2A Tudor. RGS4 GAP activity, Transcreener GDP fluorescence polarization. Potency, µM, usual class: inhibitors. 25 compounds, 80% hits. AID 602388
Target sequence (P49798 whole entry, looked up): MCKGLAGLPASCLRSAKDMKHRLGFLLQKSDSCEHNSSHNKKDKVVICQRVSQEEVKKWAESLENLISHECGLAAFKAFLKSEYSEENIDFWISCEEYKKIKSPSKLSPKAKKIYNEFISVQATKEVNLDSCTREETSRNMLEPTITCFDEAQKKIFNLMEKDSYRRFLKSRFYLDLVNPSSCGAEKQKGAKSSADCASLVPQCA
Active calls of the source: *; u = inconclusive; x = no result shown; [ ] = dose if it differs, or a comment. Sampled rows, rich in hits. Any-hit rate of the full collection: about 12%. Calls come from the whole dose curve; as a rule, active = well fitted curve in the direction sought with a large enough effect; inconclusive = small, poorly fitted or top-dose-only effect, or another doubt; inactive = no such curve, though single readings can be large; an effect the other way counts as inactive or inconclusive.

SMILES	JMJD2A Tudor	L3MBTL1 inh	HP1b chromo inh	G9a inh-1	Sfp PPTase inh	BAZ2B block	G9a inh-2	others
Cc1cnc(CNc2ccnc(-c3ccc(C(=O)N(C)C)cc3)n2)cn1	x	x	x	x	-8%	x	x
O=c1[nH][nH]cc1C=Nc1ccc(Cl)cc1Cl	-3%	-5%	26%	-6%	11%	u	x
O=C(CSc1cccc2cccnc12)N1CCCC1	u	u	u	u	u	9%	x	JMJD2E inh=32µM*;FDH inh=11µM*
CCn1c2ccccc2c2cc(N=C3SC(CC(=O)Nc4ccccc4OC)C(=O)N3C)ccc21 (stereo not drawn)	-6%	-6%	2%	38%[12.7 µM]	2%	-30%	x
COc1ccc(O)c(CNc2ccccc2F)c1	-29%	x	3%	u	6%	x	28*
CCN1CCN(C/C(C)=C/c2ccccc2)CC1	2%	0%	23%	-25%	-5%	-6%	x
CCOc1ccc(CC(=O)Nc2sc(Cc3ccccc3)cc2C(N)=O)cc1OCC	u	x	u	2.5µM*	28µM*	-1%	6.3*
COc1ccc(Br)cc1CN1CCCCCCC1	4µM*	-2%	u	2.8µM*	u	50µM*	13*
Cc1ccc(C(=O)O/N=C(\N)c2ccc(C(F)(F)F)cn2)cc1	-18%	x	21%	0%	-2%	-13%	x
Cc1c(C)n(Cc2ccccc2)c2ccc(C(=O)OCCN(C)C)cc12	56µM*	u	u	u	-19%	22µM*	32*
CCN1CCN(c2ccc(NC(=O)c3cc4ccccc4cc3OC)cc2C)CC1	-32%	-8%	18%	u	x	-37%	3.2*
CCOC(=O)c1ccc(Nc2c(-c3cccc(O)c3)nc3nc[nH]n23)cc1	-34%	x	13%	u	x	-31%	x
COc1ccc(N2CCN(C(=O)c3ccc(S(=O)(=O)N4CCCCCC4)cc3)CC2)cc1	u	-4%	-23%	u	x	13%	x
Cc1c(Cl)cccc1NC(=O)Cn1c(=O)n(Cc2ccco2)c(=O)c2sc3ccccc3c21	-18%	x	53%	37%[59 µM]	x	0%	x
Cc1nc(Nc2ccccc2O)c2oc3ccccc3c2n1	-21%	x	17%	-17%	-7%	-36%	x
CCCCn1cnc2cc(NCc3ccc(OCC)cc3)ccc21	40µM*	x	u	2.5µM*	x	22µM*	6.5*
CC(=O)Nc1ccc(N2CCCC2)cc1	-18%	x	9%	u	40µM*	3%	6.3*
COc1ccc2[nH]cc(CCNc3ncnc4ccc(-c5ccoc5)cc34)c2c1	x	x	x	-47%[0.501 µM]	3%	x	x	RGS4 inh=u
CCOc1nc(NCCc2ccc(OC)c(OC)c2)nc(N2CCN(c3ccc(OC)cc3)CC2)n1	2%	x	35%	u	18%	-24%	2*
CC(C)(C)C(=O)Nc1ccc(N2CCCC2)cc1	-9%	-5%	26%	u	0%	u	2.5*
Cc1c(C(=O)N(Cc2ccc(Cl)cc2)CC2CCCO2)oc2ccc(F)cc12 (stereo not drawn)	63%	x	114%	78%[59 µM]	x	47%	x
Cc1ccc(C(=O)Nc2ccc(N3CCCC3)cc2)cc1	-4%	u	31%	1.6µM*	-7%	-8%	1.3*
Cn1nnnc1SCC(=O)Nc1ccc(Br)cc1Cl	9%	8%	43%	2µM*	4%	-24%	u
CCN(c1ccccc1)c1nnc(NC(=O)Nc2cccc(Br)c2)s1	-4%	x	29%	-30%[59 µM]	x	-9%	x
O=C(CNC(=O)c1ccc(Br)o1)Nc1ccc(N2CCCCCC2)cc1	u	u	-11%	2.2µM*	x	u	1*
SMILES	JMJD2A Tudor	L3MBTL1 inh	HP1b chromo inh	G9a inh-1	Sfp PPTase inh	BAZ2B block	G9a inh-2	others
Cc1cc2c(cc1S(=O)(=O)CCC(=O)N1CCCCC1C)OCC(=O)N2 (stereo not drawn)	2%	x	66%	-9%[59 µM]	x	2%	x
COc1ccc(NC(=O)C2CC(=O)n3cnnc3S2)cc1 (stereo not drawn)	11µM*	x	-66%	u	56µM*	-34%	0.18*
CCC(=O)[C@@]1(O)C(=O)N2C(=C3C(=O)OCCC31)N(Cc1ccccc1)C(C)=C(C(=O)OC)C2c1ccccc1 (stereo partly drawn)	x	x	x	x	23%	x	x
CCn1nc(-c2ccccc2)c(-c2ccccc2)c(C(=O)Nc2ccccc2C(N)=O)c1=O	-16%	x	32%	0%[59 µM]	x	-18%	x
Oc1ccc(NCc2ccccc2OCc2ccccc2Cl)cc1	u	x	-10%	u	x	25µM*	11*
Cc1ccc2nc(N)[nH]c(=O)c2c1Sc1ccncc1	x	x	x	u	8%	x	11*
Cc1ccc(N(Cc2cc(=O)[nH]c3ccccc23)C(=O)c2ccco2)cc1	29%	x	13%	u	-5%	u	22*
CCN(CC)CCOC(=O)c1ccc(NC(=O)c2cn(-c3ccccc3)nc2-c2cccs2)cc1	-22%	-24%	2%	-44%	u	-32%	x	RGS4 inh=21*
Cc1csc(NC(=O)CSc2nc3sc(C)c(C)c3c(=O)[nH]2)n1	0%[57.1 µM]	x	u	u	20µM*	u	0.89*
CCOC(=O)c1ccccc1NC(=O)N(Cc1ccc(C)cc1)Cc1cccn1-c1nnc(N2CCCC2=O)s1	10%	x	43%	0.79µM*	x	-2%	u
CCOc1ccc(CNC(=O)CCC(=O)N2CC(C)Sc3ccccc32)cc1 (stereo not drawn)	-14%	x	9%	-5%[59 µM]	x	-8%	x
CCCc1nn2c(=O)cc(COC(=O)CNC(=O)COc3ccc(C)cc3)nc2s1	-3%	x	29%	9%[59 µM]	x	-8%	x
Cc1ccc(C)c(N2CCN(C(=O)CCc3nnc4n(C)c(=O)c5ccccc5n34)CC2)c1	-3%	x	49%	15%[59 µM]	x	3%	x
O=c1c(-c2ccc(F)c(F)c2)nc2cncnc2n1Cc1ccc(F)cc1	x	x	x	-7%[12.7 µM]	-22%	x	x
O=S(=O)(c1ccc(Cl)cc1)N1CCN(S(=O)(=O)c2ccc3c(c2)OCCO3)CC1	-12%	x	x	x	x	x	x
Cn1nnc(NC(=S)NC(=O)c2cccs2)n1	3.2µM*	12%	-37%	0.79µM*	-71%	u	7.1*
CC1CCC(C(=O)NC(C(=O)OCC(=O)c2ccccc2)C(C)C)CC1 (stereo not drawn)	-6%	x	42%	1%[59 µM]	x	1%	x

Bioassay records (PubChem BioAssay)
